Assay results: PubChem BioAssay AID493191 (Broad Institute, 2011)
Out of some 1,300 compounds screened, about 330 (25%) were called active. How the calls were made is not given here. Not all results are given here. Potency and affinity values are given separately.

test: growth inhibition of MALME3 cells – cell-based, CellTiter-Glo, cherry-picked, orthogonal assay for MITF inhibitor project, dose response (AID 493191); conditions: MALME3 melanoma viability, CellTiter-Glo luminescence, 24 h; series mostly up to 35 µM; activity change, negative = inhibition: at the top concentration

| SMILES | activity change, negative = inhibition |
| --- | --- |
| O=C(Nc1ccccc1F)C(=O)Nc1cccc2ccccc12 | -0.168% (inactive) |
| Cc1ccc2oc(C(Cl)(Cl)Cl)cc(=O)c2c1 | -14.9% (inactive) |
| O=C(CCl)Nc1cccc(S(=O)(=O)NC2=NCCCCC2)c1 | -33% (inactive) |
| O=C(CSc1nnnn1-c1ccc(O)cc1)Nc1cccc(S(=O)(=O)N2CCCC2)c1 | -6.31% (inactive) |
| COc1ccc(C(=O)Nc2nc3ccc(OC)cc3s2)cc1 | 2.29% (inactive) |
| COc1cccc(N2CCN(C(=O)c3ccc(CS(=O)c4ccccc4Cl)o3)CC2)c1 (configuration not stated) | 0.783% (inactive) |
| CC1CCN(c2nc3ccc(C(=O)O)cc3s2)CC1 | -11.3% (inactive) |
| O=C(c1ccc(F)cc1)N1CCC(c2ccccc2)C1 (configuration not stated) | 6.87% (inactive) |
| CC(C)c1nnc(NC(=O)CCC2CCCCC2)s1 | -0.152% (inactive) |
| COc1ccc2oc(=O)c(C(=O)Nc3ccccc3C)cc2c1 | -4.46% (inactive) |
| c1ccc(OCc2nn3c(-c4ccccn4)nnc3s2)cc1 | 4.41% (inactive) |
| COc1ccc(-c2c[n+](CC(=O)OC3CC(C)CCC3C(C)C)c3n2CCC3)cc1 (configuration not stated) | -48.5% (inactive) |
| Cc1ccc(-c2c[n+](Cc3ccc(Cl)cc3)c3n2CCC3)cc1 | -11.4% (inactive) |
| COc1ccc(N/N=C/c2c(C(=O)O)ccc3ccccc23)cc1 | -11.4% (inactive) |
| Cc1ccc(COc2ccc(C)nc2[N+](=O)[O-])cc1 | 9.51% (inactive) |
| CCc1cc(C=NC2CCCCC2)c(O)s1 | 2.76% (inactive) |
| O=[N+]([O-])c1cc(Cl)cc(/C=N\Nc2ccccn2)c1O | -43.7% (inactive) |
| COc1cc2c(c(OC)c1OC)-c1ccc(N(C)CC(OC)OC)c(=O)cc1[C@@H](NC(C)=O)CC2 | 20.4% (inactive) |
| Cc1cc(N2CCOCC2)ccc1/C=C\[N+](=O)[O-] | -48.4% (inactive) |
| O=C(Nc1ccc(Cl)cc1)C1C2CCCCC21 (configuration not stated) | -0.186% (inactive) |
| COc1ccc(C(=O)NC(=O)Nc2cc(C)ccn2)cc1 | -25.7% (inactive) |
| N/C(=N\OC(=O)c1ccccc1)c1ccccn1 | -32.2% (inactive) |
| COCc1cc(C)nc2sc(C(=O)Nc3cccc(OC)c3)c(N)c12 | 6.83% (inactive) |
| Cc1cccc2sc(N(CCCN(C)C)C(=O)c3nc4ccccc4s3)nc12 | -22.2% (inactive) |

| SMILES | activity change, negative = inhibition |
| --- | --- |
| CC(=O)OCCCNc1cc(Sc2ccc(Cl)cc2)c2nonc2c1[N+](=O)[O-] | -45.4% (inactive) |
| CCC(=O)OCCNc1cc(Sc2nc3ccccc3[nH]2)c2nonc2c1[N+](=O)[O-] | -44.7% (inactive) |
| O=[N+]([O-])c1c(NCCCO)cc(Sc2ccc(Cl)cc2)c2nonc12 | -28.4% (inactive) |
| O=C(Nc1ccccc1F)c1ccc2c(c1)OCO2 | -14.2% (inactive) |
| COc1cccc(-c2nnc3n2N=C(C(C)(C)C)CS3)c1 | 1.74% (inactive) |
| Cc1ccc(C2=NN(C(=O)CCl)C(c3cccs3)C2)o1 (configuration not stated) | -27.1% (inactive) |
| C=C1C(=O)C=C[C@]2(C)C[C@@H]3OC(=O)[C@](C)(O)[C@H]3C[C@@H]12 | -38.6% (inactive) |
| CNc1oc(/C=C/c2cccc(OC)c2)nc1C#N | -4.03% (inactive) |
| CCCN1C(=O)c2ccc(C(=O)Nc3cc(C)ccc3O)cc2C1=O | -17.9% (inactive) |
| NNC(=O)c1cc2ccccc2cc1O | -15% (inactive) |
| Cn1c(=O)c([N+](=O)[O-])c(-n2ccnc2)c2ccccc21 | 3.26% (inactive) |
| CCn1c(=O)c(C(=O)NCc2ccccc2Cl)c(O)c2ccccc21 | -5.21% (inactive) |
| COc1cc([N+](=O)[O-])cc(/C=N/NC(=O)c2ccc(NC(=O)c3ccc(C)cc3)cc2)c1O | -29.5% (inactive) |
| CCOc1cc(NC(=O)CCl)c(OCC)cc1NC(=O)CCl | -11.9% (inactive) |
| O=C(O)c1cccc(NC(=S)N/N=C/c2ccccn2)c1 | 0.21% (inactive) |
| O=C(NC1CCCCC1)C(c1cccnc1)N(C(=O)CCl)c1ccc(F)cc1 (configuration not stated) | -45.1% (inactive) |
| COc1cc2c(cc1OC)C(C)N(S(=O)(=O)c1cnc(Cl)c(Cl)c1)CC2 (configuration not stated) | -24.5% (inactive) |
| COc1cc(CN2CCC(C(N)=O)CC2)ccc1OCc1ccccc1 | -2.67% (inactive) |
| Cc1cc(C)c(C#N)c(SCc2nnc(-c3ccccc3)o2)n1 | 6.74% (inactive) |
| O=C(NC1CCCCC1)c1cc2cc(Br)ccc2o1 | 8.76% (inactive) |
| COc1cc2c(c(OC)c1OC)-c1ccc(OC)c(=O)cc1C(NC(C)=O)CC2 (configuration not stated) | 7.87% (inactive) |
| O=C(C[n+]1cc(-c2ccc(F)cc2)n2c1CCC2)c1cccs1 | 8.22% (inactive) |
| Cc1nc(SCC(=O)Nc2ccc(CN3CCCC3)cc2)c2c(C)c(C)sc2n1 | -48.9% (inactive) |
| O=C(CCl)Nc1ccc(-c2ccccc2)cc1 | -37.2% (inactive) |

| SMILES | activity change, negative = inhibition |
| --- | --- |
| Cc1cccc(OCC(=O)Nc2cccc(O)c2)c1 | 4.34% (inactive) |
| O=C(CCl)Nc1ccc(Sc2ccc(NC(=O)CCl)cc2)cc1 | -7.9% (inactive) |
| Cc1ccc2cc(NC(=O)Cc3ccccc3)ccc2n1 | -6.29% (inactive) |
| COc1cccc(NC(=O)c2cc3ccccc3cc2OC)c1 | -22.4% (inactive) |
| COc1ccc(-c2cc(-c3ccc(OC)c(OC)c3)n[nH]2)c(O)c1 | 2.12% (inactive) |
| CCCOC(=O)c1ccc(NC(=O)C2CCCO2)cc1 (configuration not stated) | 11.7% (inactive) |
| CC1=NC(=O)C(N=Nc2cccc(C(=O)O)c2)N1c1ccccc1 (configuration not stated) | 2.56% (inactive) |
| Cc1ccc(-c2c[n+](Cc3ccc(Cl)c(Cl)c3)c3n2CCC3)cc1 | -44.3% (inactive) |
| Cc1oc(=O)c(NC(=O)c2ccccc2)cc1C(=O)c1ccccc1 | 2.83% (inactive) |
| Cc1cc(C)c2nc3nc(C)cc(C)c3c(N)c2c1 | -10.5% (inactive) |
| Cc1cc(C)c2c(N)c(C(=O)N/N=C/c3ccccc3)sc2n1 | 7.24% (inactive) |
| Cn1nnnc1Sc1ncnc2scc(-c3ccsc3)c12 | -2.32% (inactive) |
| Cn1nnnc1Sc1ncnc2scc(-c3ccc(F)cc3)c12 | -30.6% (inactive) |
| O=C(O)c1ccc(N/N=C/c2ccc(OC(=O)c3cccc(Cl)c3)cc2)cc1 | 4.66% (inactive) |
| COc1ccccc1N1CCN(/N=C/c2cccc(Cl)c2)CC1 | 0.195% (inactive) |
| O=C(Nc1nc(-c2ccccn2)cs1)c1ccccc1-n1cnnn1 | -19.8% (inactive) |
| CC(Oc1ccccc1)C(=O)Nc1nc(-c2ccccn2)cs1 (configuration not stated) | -20% (inactive) |
| COc1ccc(C(=O)/C=C/Nc2ccccn2)cc1 | -25.4% (inactive) |
| Cc1nc2ccc(NC(=O)c3ccco3)cc2nc1C | 14.5% (inactive) |
| O=C(Nc1ccc2nn(-c3ccccc3)nc2c1)c1ccco1 | 6.65% (inactive) |
| Cc1cccc(NC(=O)c2ccc([N+](=O)[O-])o2)c1C | -47.8% (inactive) |
| Cc1cc(C(=O)Nc2cccc(C(=O)O)c2)oc1C | -4.21% (inactive) |
| COc1ccc(C(=O)Nc2ccc3c(c2)OCCO3)cc1Br | -6.9% (inactive) |
| CC(C)[C@H](NC(=O)OC(C)(C)C)c1nnc(S(=O)(=O)Cc2c(F)cccc2Cl)o1 | -37.9% (inactive) |

| SMILES | activity change, negative = inhibition |
| --- | --- |
| CCOc1ccc(C(=O)N2CCc3ccccc32)cc1 | 3.7% (inactive) |
| N#C/C(=C\c1cccs1)C(=O)NCC1CCCO1 (configuration not stated) | 1.37% (inactive) |
| CN1CCN(CCCOc2ccc(-c3ccccc3)cc2)CC1 | 9.29% (inactive) |
| Cc1ccc2oc(=O)n(CCCOc3ccccc3)c2c1 | 2.92% (inactive) |
| CN(C)Cc1c(O)ccc2c1O/C(=C\C=C\c1ccccc1)C2=O | 7.22% (inactive) |
| Cc1ccccc1OCc1nc2c3cnn(C)c3ncn2n1 | -4.86% (inactive) |
| CC(=O)NC1=C(N(C)C2CCS(=O)(=O)C2)C(=O)c2ccccc2C1=O (configuration not stated) | -22.3% (inactive) |
| CCCCC1C(=O)N(c2ccccc2)N(c2ccc(O)cc2)C1=O (configuration not stated) | -3.31% (inactive) |
| O=C(COc1ccc2c(c1)CCC2)N1CCc2ccccc21 | 3.34% (inactive) |
| O=C(CCl)N(c1ccccc1)C1CCS(=O)(=O)C1 (configuration not stated) | -45.5% (inactive) |
| O=C(Nc1ccccc1)NN(C(=O)CCl)c1ccccc1 | -29.5% (inactive) |
| CN(C)c1ccc(/C=N/N2CCN(c3ccccn3)CC2)cc1 | -17.2% (inactive) |
| Cc1ccc(NC(=O)C2CCN(S(=O)(=O)c3c(C)noc3/C=C/c3ccco3)CC2)nc1 | -29% (inactive) |
| CCN=c1scc(-c2ccco2)n1/N=C/c1ccc(O)cc1 | 4.77% (inactive) |
| Cc1ccc(C(CNS(=O)(=O)c2ccc(Br)cc2)N2CCN(C)CC2)cc1 (configuration not stated) | -14.8% (inactive) |
| Cc1ccc(S(=O)(=O)Nc2cccc3cccnc23)cc1 | -32.9% (inactive) |
| NC(=O)C1CCN(C2=C(NS(=O)(=O)c3ccc(Br)cc3)C(=O)c3ccccc3C2=O)CC1 | -17.1% (inactive) |
| O=C(/C=C/c1ccc2c(c1)OCCO2)c1ccccc1 | -1.96% (inactive) |
| O=C(NC1=NCCS1)c1ccc(Cl)c(Cl)c1 | 3.67% (inactive) |
| CC(C)c1ccc(C(=O)Nc2cccnc2)cc1 | 7.79% (inactive) |
| O=C(NCc1ccccc1)NC1(C(=O)Nc2ccc3c(c2)OCCO3)CCCCC1 | 10.7% (inactive) |
| COc1ccc(-n2cc(-c3ccc(C)cc3)[n+]3c2SCC3)cc1 | -25.4% (inactive) |
| COc1cc(SC)ccc1C(=O)Nc1nc(C)cs1 | -42.4% (inactive) |
| O=C(CSc1nc2ccccc2[nH]1)c1ccc2c(c1)OCO2 | 3.26% (inactive) |

| SMILES | activity change, negative = inhibition |
| --- | --- |
| O=C(Nc1ccc(Br)cc1)c1ccc2c(c1)OCO2 | 9.74% (inactive) |
| Cc1cccc(NC(=O)c2cnn(-c3ccccc3)c2C)c1C | -1.17% (inactive) |
| CCc1nc2oc3ccc(C)cc3c(=O)c2cc1C(=O)OC | -4.11% (inactive) |
| O=C(N/N=C/C(Cl)=C\c1ccccc1)c1cccs1 | -8.54% (inactive) |
| O=C(NCc1ccco1)c1nc2c(nnn2Cc2ccccc2Cl)c(=O)[nH]1 | -9.09% (inactive) |
| CCOc1ccc(N=C(C)C2=C(O)c3ccccc3C2=O)cc1 | -2.1% (inactive) |
| Nc1nnc(/C=C/c2ccccc2Cl)s1 | 2.68% (inactive) |
| O=C(NCC1CCCO1)c1cc(-c2ccc(Cl)cc2Cl)on1 (configuration not stated) | -6.27% (inactive) |
| CS/C(N)=N/N=C/c1ccc2c(c1)OCO2 | -7.25% (inactive) |
| CN(C)c1nc(-c2ccccn2)nnc1-c1ccccc1 | -15.3% (inactive) |
| O=C(/C=C/c1ccc(Cl)c([N+](=O)[O-])c1)c1ccc(O)cc1 | -28.2% (inactive) |
| O=C(c1ccc(S(=O)(=O)Cc2ccccc2Cl)c([N+](=O)[O-])c1)N1CCN(c2ccccn2)CC1 | -1.04% (inactive) |
| COc1ccc(/C=C2\SC(=S)N(CCCC(=O)NNC(=O)c3ccccc3O)C2=O)cc1 | -9.93% (inactive) |
| N#C/C(=C(/O)CCl)c1nc2ccccc2[nH]1 | -37.4% (inactive) |
| COc1ccc(O)c(/C=N/NC(=O)c2ccc(CSc3nc(C)cc(C)n3)cc2)c1 | -19.8% (inactive) |
| COc1nc(NC2CCCCC2)nc(NC(C)(C)C)n1 | -24.6% (inactive) |
| O=C(CCCc1ccccc1)Nc1cccc(C(=O)O)c1 | 0.114% (inactive) |
| CCOC(=O)c1[nH]cnc1N=Nc1c(O)ccc2ccccc12 | -27.8% (inactive) |
| O=C1N=C(N2CCOCC2)S/C1=C\C=C/c1ccccc1 | 3.9% (inactive) |
| Cc1nc(-c2ccccn2)sc1C(=O)Nc1ccc(F)cc1F | 2.39% (inactive) |
| O=C(O)c1cc(N/N=C/C(Cl)=C/c2ccccc2)ccc1Cl | 6.59% (inactive) |
